Here are results for 13 molecules from PubChem BioAssay.

In general, AC50 refers to the concentration at which the activity in the assay is half-maximal.

Results filed as inconclusive are left out. The source made the active and inactive calls. Unless noted, no cut-off is given here; in the data, nearly all actives have AC50 up to about 27 µM.

One test in a line: viability loss in pontine glioma line – cell-based, JHH-DIPG-1, MIPE4.0, CellTiter-Glo, qHTS, dose response (AID 1347062).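 For AC50: cells exposed to compound for two days before readout.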 The following applies: JHH-DIPG-1 viability, CellTiter-Glo ATP luminescence. Background: Cellular ATP, detected with luciferase, serves as a proxy for viable cell number.
Consider `CCN1C[C@]2(OC(=O)c3ccccc3NC(C)=O)CC[C@H](OC)[C@@]34[C@@H]2C[C@@H]([C@@H]13)[C@@]1(O)C[C@H](OC)[C@H]2C[C@@H]4[C@]1(O)[C@H]2OC`, for which the result was inactive.

For `C[C@]12CC[C@H]3[C@@H](CC[C@@]45O[C@@H]4C(O)=C(C#N)C[C@]35C)[C@@H]1CC[C@@H]2O`, the call was inactive.

With `c1ccc2c(CN3CCNCC3)cccc2c1`, the outcome was inactive.

As to `CC1=C2C[C@H]3[C@@H](CC=C4C[C@@H](O)CC[C@@]43C)[C@@H]2CC[C@]12O[C@@H]1C[C@H](C)CN[C@H]1[C@H]2C`, the molecule was called inactive.

`O=c1[nH]c2ccc(Cl)cc2c(N[C@@H]2CN3CCC2CC3)c1-c1nc2ccccc2[nH]1`: the AC50 is 1870 nM (active).

Turning to `O=C(Nc1ccncc1)C(=O)c1cn(Cc2ccc(Cl)cc2)c2ccccc12`, the concentration at half-maximal activity (AC50) was 296 nM (active).

As to `CC[C@H]1/C=C\C=C/C[C@@H](C)[C@H](O)[C@@](C)(O)C(=O)[C@@H](C)[C@H](O)[C@@H](C)C(=O)[C@@H](C)[C@H](O)[C@@H](C)/C=C/C(=O)O[C@@H]2[C@H](C)[C@H](CC1)O[C@]1(CC[C@H](C)[C@H](C[C@@H](C)O)O1)[C@H]2C`, the concentration at half-maximal activity (AC50) was 20900 nM (active).

Regarding `O=S(=O)(F)Cc1ccccc1`, the result was inactive.

With `C[C@@H]1CC[C@@]2(OC1)O[C@H]1C[C@H]3[C@@H]4CC=C5C[C@@H](O[C@@H]6O[C@H](CO)[C@@H](O[C@@H]7O[C@@H](C)[C@H](O)[C@@H](O)[C@H]7O)[C@H](O)[C@H]6O[C@@H]6O[C@@H](C)[C@H](O)[C@@H](O)[C@H]6O)CC[C@]5(C)[C@H]4CC[C@]3(C)[C@H]1[C@@H]2C`, the AC50 was 2350 nM (active).

Turning to `CC(=O)Nc1ccc(OC[C@](C)(O)C(=O)Nc2ccc([N+](=O)[O-])c(C(F)(F)F)c2)cc1`, the molecule was called inactive.

`CC(N[C@H]1C[C@@H]1c1ccccc1)c1ccc2c(c1)OCCO2` (some centres undefined): the molecule was called inactive.

A short description of another test: viability loss in pontine glioma line – cell-based, SU-DIPG-IV, MIPE4.0, CellTiter-Glo, qHTS, dose response (AID 1347063; cut-off not given, nearly all actives have AC50 up to about 30 µM;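 note: compound exposure lasted 48 hours before the viability readout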). Particulars: CellTiter-Glo ATP luminescence.
Take `CCN1C[C@]2(OC(=O)c3ccccc3NC(C)=O)CC[C@H](OC)[C@@]34[C@@H]2C[C@@H]([C@@H]13)[C@@]1(O)C[C@H](OC)[C@H]2C[C@@H]4[C@]1(O)[C@H]2OC`: the call was inactive.

`CC1=C2C[C@H]3[C@@H](CC=C4C[C@@H](O)CC[C@@]43C)[C@@H]2CC[C@]12O[C@@H]1C[C@H](C)CN[C@H]1[C@H]2C`: the call was inactive.

As to `O=c1[nH]c2ccc(Cl)cc2c(N[C@@H]2CN3CCC2CC3)c1-c1nc2ccccc2[nH]1`, the AC50 is 1660 nM (active).

Take `CN1[C@@H]2CC(O)C[C@H]1[C@@H]1O[C@@H]12` (some centres undefined): the concentration at half-maximal activity (AC50) is 16600 nM (active).

As for `C[C@]12Cc3cn[nH]c3C[C@@H]1CC[C@@H]1[C@@H]2CC[C@@]2(C)[C@H]1CC[C@]2(C)O`, the molecule was classed as inactive.

With `CC[C@H]1/C=C\C=C/C[C@@H](C)[C@H](O)[C@@](C)(O)C(=O)[C@@H](C)[C@H](O)[C@@H](C)C(=O)[C@@H](C)[C@H](O)[C@@H](C)/C=C/C(=O)O[C@@H]2[C@H](C)[C@H](CC1)O[C@]1(CC[C@H](C)[C@H](C[C@@H](C)O)O1)[C@H]2C`, the AC50 was 10500 nM (active).

Take `O=S(=O)(F)Cc1ccccc1`: the outcome was inactive.

As to `C[C@@H]1CC[C@@]2(OC1)O[C@H]1C[C@H]3[C@@H]4CC=C5C[C@@H](O[C@@H]6O[C@H](CO)[C@@H](O[C@@H]7O[C@@H](C)[C@H](O)[C@@H](O)[C@H]7O)[C@H](O)[C@H]6O[C@@H]6O[C@@H](C)[C@H](O)[C@@H](O)[C@H]6O)CC[C@]5(C)[C@H]4CC[C@]3(C)[C@H]1[C@@H]2C`, the AC50 is 833 nM (active).
